From PubChem BioAssay (NCATS)
Records with an inconclusive call do not appear. Unless noted, calls follow the shape of the dose curve; as a rule, active = well fitted curve in either direction with a large enough effect (not every such curve was filed as active); inconclusive = small, poorly fitted or top-dose-only effect, or another doubt; inactive = flat fitted curve, though single readings scatter.

Key:
[1] = AP1 Signaling Pathway (AID 357); details: ME-180 AP-1-bla reporter, EGF-induced, beta-lactamase ratio, 5 h; at 17.2 µM (top of the series) unless noted;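 also: ME-180 reporter cells stimulated with EGF at its EC50 level; % is scaled to controls: 0 for no effect and ±100 for the full control effect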
Procedure, shortened: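 Modulation of EGF-driven AP-1 transcription was assessed with a beta-lactamase reporter in ME-180 cells. Compound and EC50 EGF were co-incubated 5 hours at 37 °C before 2.5-hour CCF4 loading at room temperature and dual-emission reading.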

[2] = NFAT Signaling Pathway (AID 444); details: Jurkat NFAT-bla M1, carbachol, beta-lactamase ratio, 5 h; at 17.2 µM (top of the series) unless noted;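 also: carbachol stimulus at about its EC50 of 1 µM final; % is scaled to controls: 0 for no effect and ±100 for the full control effect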
Procedure, shortened: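 Read-out: CCF4 FRET ratio (460 nm/530 nm) after 1 h RT dye loading, used for %activity and AC50 from titration series. Cells: Jurkat NFAT-β-lactamase/M1 line, treated with compound plus 1 uM carbachol for 5 h, 37 °C.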

[3] = Stat Signaling Pathway (AID 446); details: ME-180 (cervical carcinoma) SIE beta-lactamase reporter, IL-6 stimulated, 5 h; at 17.2 µM (top of the series) unless noted;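 also: ME-180 cervical cancer cells given 40 pM IL-6 alongside compound; SIE-controlled beta-lactamase reporter measured as 460/530 nm FRET emission ratio; % is scaled to controls: 0 for no effect and ±100 for the full control effect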
Procedure, shortened: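 Normalization used AC90 stimulation (300 pM IL-6) and AC90 inhibition (125 nM pan-JAK inhibitor at 40 pM IL-6). The underlying signal is SIE-driven beta-lactamase in ME-180 cells after 5 h IL-6 exposure with compound.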

[4] = target: Glucocorticoid receptor (Homo sapiens) (UniProt P04150); experiment: GR-GFP Redistribution (AID 450;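 active = compounds whose dose series gives a full or clear partial fitted curve of increased nuclear translocation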; also: potency is read from the fitted curve at half-maximal effect)
Glucocorticoid receptor (Homo sapiens), sequence (P04150 whole entry, looked up): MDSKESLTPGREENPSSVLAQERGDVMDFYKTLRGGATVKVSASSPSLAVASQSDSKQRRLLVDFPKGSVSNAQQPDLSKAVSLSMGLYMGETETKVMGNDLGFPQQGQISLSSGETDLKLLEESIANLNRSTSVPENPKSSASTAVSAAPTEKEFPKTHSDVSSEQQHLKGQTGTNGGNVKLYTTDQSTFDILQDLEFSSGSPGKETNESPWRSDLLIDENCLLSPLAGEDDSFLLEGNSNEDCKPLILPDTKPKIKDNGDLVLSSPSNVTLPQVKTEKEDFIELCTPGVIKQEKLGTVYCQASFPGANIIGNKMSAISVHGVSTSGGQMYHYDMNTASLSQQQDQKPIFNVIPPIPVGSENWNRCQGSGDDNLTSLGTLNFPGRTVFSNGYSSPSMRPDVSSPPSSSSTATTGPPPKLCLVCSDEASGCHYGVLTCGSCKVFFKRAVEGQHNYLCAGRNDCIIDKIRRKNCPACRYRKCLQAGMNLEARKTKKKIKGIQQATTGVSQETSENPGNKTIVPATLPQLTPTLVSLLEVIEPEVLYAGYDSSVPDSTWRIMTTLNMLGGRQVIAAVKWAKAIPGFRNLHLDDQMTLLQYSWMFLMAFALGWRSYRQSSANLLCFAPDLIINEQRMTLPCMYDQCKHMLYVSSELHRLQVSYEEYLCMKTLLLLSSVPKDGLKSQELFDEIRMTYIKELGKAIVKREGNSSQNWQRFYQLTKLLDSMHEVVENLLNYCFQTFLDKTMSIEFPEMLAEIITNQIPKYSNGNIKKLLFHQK

Cc1cccc(N(CC(O)CN(C)C)S(=O)(=O)c2ccccc2)c1 (stereo unspecified)
inactive: activity change, negative = inhibition [1] -9.68% | activity change, negative = inhibition [2] -3.01% | activity, negative = inhibition [3] 3.62% | Potency [4] > 20.6 µM

COc1ccc2c(c1)[nH]c1c(=O)n(CC3CCCO3)cnc12 (stereo unspecified)
inactive: activity change, negative = inhibition [1] -4.81% | activity change, negative = inhibition [2] 16.4% | activity, negative = inhibition [3] 2.17% | Potency [4] > 20.6 µM

CC(Sc1ccc2ccccc2n1)C(=O)O (stereo unspecified)
inactive: activity change, negative = inhibition [1] 14.7% | activity change, negative = inhibition [2] 9.86% | activity, negative = inhibition [3] 5.88% | Potency [4] > 20.6 µM

CCOC(=O)CCc1c(C)c(C#N)c2nc3ccccc3n2c1-n1ccnc1C
inactive: activity change, negative = inhibition [1] -3.36% | activity change, negative = inhibition [2] -1.61% | activity, negative = inhibition [3] -4.34% | Potency [4] > 20.6 µM

Cc1cccc(-c2nnc3n2N=C(c2ccccc2)CS3)c1
inactive: activity change, negative = inhibition [1] -18.5% | activity change, negative = inhibition [2] -10.4% | activity, negative = inhibition [3] -6.13% | Potency [4] > 20.6 µM

CCOc1ccc(CCNC(=O)C(O)c2ccccc2)cc1 (stereo unspecified)
inactive: activity change, negative = inhibition [1] 13% | activity change, negative = inhibition [2] 4.66% | activity, negative = inhibition [3] 18.6% | Potency [4] > 20.6 µM

COc1ccc(-n2ccc(=O)c3c2CCCC3=O)cc1
inactive: activity change, negative = inhibition [1] 1.82% | activity change, negative = inhibition [2] 1.88% | activity, negative = inhibition [3] 3.34% | Potency [4] > 20.6 µM

CCCC1Cc2c(sc3ncnc(N)c23)CO1 (stereo unspecified)
inactive: activity change, negative = inhibition [1] -16.4% | activity change, negative = inhibition [2] -5.16% | activity, negative = inhibition [3] -9.41% | Potency [4] > 20.6 µM

CCCSc1nc(C)c(CC(=O)OCC)c(=O)[nH]1
inactive: activity change, negative = inhibition [1] -4.57% | activity change, negative = inhibition [2] -4.22% | activity, negative = inhibition [3] -2.57% | Potency [4] > 20.6 µM

CCOC(=O)c1ccc2nc(NC(NC(C)=O)(C(=O)OC)C(F)(F)F)sc2c1 (stereo unspecified)
inactive: activity change, negative = inhibition [1] -14% | activity change, negative = inhibition [2] -1.54% | activity, negative = inhibition [3] -10.8% | Potency [4] > 20.6 µM

CCN(CC)CCN1C(=O)C(O)=C(C(=O)c2cccs2)C1c1ccccn1 (stereo unspecified)
inactive: activity change, negative = inhibition [1] -0.981% | activity change, negative = inhibition [2] 9.2% | activity, negative = inhibition [3] -0.0775% | Potency [4] > 20.6 µM

CC1CCCCN1C(=O)C12CCC(C)(/C(=N/O)C1)C2(C)C (stereo unspecified)
inactive: activity change, negative = inhibition [1] -2.56% | activity change, negative = inhibition [2] 6.34% | activity, negative = inhibition [3] 7.2% | Potency [4] > 20.6 µM

Cc1ccc(C2/C(=C(\O)c3cnn(-c4ccccc4)c3C)C(=O)C(=O)N2CCN(C)C)o1 (stereo unspecified)
inactive: activity change, negative = inhibition [1] -6.2% | activity change, negative = inhibition [2] -12.1% | activity, negative = inhibition [3] 4.22% | Potency [4] > 20.6 µM

OC(CNCCCN1CCCCC1)COc1ccccc1 (stereo unspecified)
inactive: activity change, negative = inhibition [1] -10.5% | activity change, negative = inhibition [2] -28.5% | activity, negative = inhibition [3] 9.93% | Potency [4] > 20.6 µM

CN1CCN(Cc2c(O)ccc3c(-c4ccccc4)cc(=O)oc23)CC1
inactive: activity change, negative = inhibition [1] -11.8% | activity change, negative = inhibition [2] -9.28% | activity, negative = inhibition [3] -7.33% | Potency [4] > 20.6 µM

COc1cccc(NC(=O)c2cc(C(=O)Nc3cccc(OC)c3)n(C)n2)c1
inactive: activity change, negative = inhibition [1] -12.7% | activity change, negative = inhibition [2] -14.3% | activity, negative = inhibition [3] -3.92% | Potency [4] > 20.6 µM

CCCCC1CC1C(=O)Nc1ccc(OC)c(OC)c1 (stereo unspecified)
inactive: activity change, negative = inhibition [1] -2.76% | activity change, negative = inhibition [2] 3.38% | activity, negative = inhibition [3] 6.67% | Potency [4] > 20.6 µM

CCn1c(SCC(=O)Nc2ccccc2C(=O)OC)nnc1-c1ccc(N)cc1
inactive: activity change, negative = inhibition [1] -23.2% | activity change, negative = inhibition [2] -3.89% | activity, negative = inhibition [3] 0.432% | Potency [4] > 20.6 µM

Nc1ncnc2nc(SCc3ccccc3)[nH]c12
inactive: activity change, negative = inhibition [1] -9.21% | activity change, negative = inhibition [2] -4.19% | activity, negative = inhibition [3] -9.74% | Potency [4] > 20.6 µM
